Most compounds without a hit are left out; they make up all but 4.1% or so of the library.
Vc quorum ag = quorum light induction in luxS cqsA deficient V. cholerae; activation, % at 18.7 µM; 350,000 compounds, 0.16% hits; V. cholerae BH1578 lux reporter, luminescence, 6 h; in the data active = activation mostly above about 9.7%, no sharp cut-off; inconclusive = no clear call, values can overlap the other calls; inactive = mostly below about 3.7%
GDH-TPI counter-1 = counter-screen for M. tuberculosis FBA inhibitors: GDH-TPI coupled enzymes. GDH-TPI coupled enzyme counterscreen, NADH absorbance. inhibition, % at 4.8 µM. 360,000 compounds, 1.2% hits; in the data active = inhibition above about 30%
UGM FP inh = blocks M. tuberculosis UGM enzyme. inhibition, % at 10 µM. purified UGM, fluorescence polarization probe displacement. 320,000 compounds, 0.06% hits. P9WIQ1; in the data active = inhibition above about 10%, passing the limit was not always enough; inconclusive = no clear call, values can overlap the other calls
Mtb FBA inh = Mtb fructose-bisphosphate aldolase inhibition. 360,000 compounds, 2.3% hits. P9WQA3. purified M. tuberculosis FBA, fluorescence read-out. AID 588726. inhibition, % at 1 µM
Target sequence (P9WQA3 whole entry, looked up): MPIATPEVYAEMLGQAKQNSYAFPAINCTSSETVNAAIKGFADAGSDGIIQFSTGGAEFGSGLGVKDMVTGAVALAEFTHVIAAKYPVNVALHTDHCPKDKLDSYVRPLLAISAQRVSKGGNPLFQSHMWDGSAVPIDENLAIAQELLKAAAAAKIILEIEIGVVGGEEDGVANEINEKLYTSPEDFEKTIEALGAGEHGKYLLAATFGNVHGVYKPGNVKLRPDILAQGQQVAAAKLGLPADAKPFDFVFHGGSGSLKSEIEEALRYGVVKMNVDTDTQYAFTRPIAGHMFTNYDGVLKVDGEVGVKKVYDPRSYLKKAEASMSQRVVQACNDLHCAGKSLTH
RecA intein inh = blocks M. tuberculosis RecA intein splicing | cell-free RecA intein splicing, fluorescence | inhibition, % (no concentration beside the values) | 290,000 compounds, 0.75% hits | AID 2221; in the data active = inhibition above about 30%; inconclusive = no clear call, values can overlap the other calls
Rv3671c protease = Rv3671c (M. tuberculosis) protease inhibition; inhibition, % at 5.96 µM; 320,000 compounds, 0.048% hits; in the data active = inhibition above about 38%;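 also: extracellular domain of Rv3671c used as enzyme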
Mtb FBA inh conf = Mtb FBA inhibition, confirmed; 5,600 compounds, 78% hits; AID 651616; purified M. tuberculosis FBA, fluorescence read-out; inhibition, % at 1 µM; shares compounds with Mtb FBA inh
GDH-TPI counter-2 = inhibits GDH-TPI coupling enzymes, flagging Mtb FBA hits | shares compounds with Mtb FBA inh | GDH-TPI coupled enzyme counterscreen, fluorescence | inhibition, % at 1 µM | 5,600 compounds, 81% hits | AID 652141; in the data active = inhibition above about 10%
GDH-TPI DR = GDH-TPI dose response counter-screen for Mtb FBA | shares compounds with Mtb FBA inh | GDH-TPI coupled enzyme assay, fluorescence, artifact counterscreen | IC50, µM | 170 compounds, 79% hits | AID 652145; call rule not given here
Each line names hits and unclear results; the compound was inactive in the other large screens (follow-up assays come after a bar, where shown); ! = a repeat was not active. Rule as the data show it, unless noted: active = inhibition above about 27%; inactive = the rest.

CS(=O)(=O)N1CCC(NC(=O)Nc2ccc(OC(F)(F)F)cc2)CC1	none (no result: RecA intein inh)
Cc1cccc(N2CCc3c2nc2ccccc2c3N)c1	Mtb FBA inh 69.7! | Mtb FBA inh conf 52.0 | GDH-TPI counter-2 37.2
C[C@H]1CN(S(=O)C(C)(C)C)[C@@H](CCO)/C1=C\c1ccccc1 (stereo partly specified)	none (no result: UGM FP inh, RecA intein inh, Rv3671c protease)
Oc1c(Cl)cc(Cl)cc1/C=N/NC(=S)NC1CC2C=CC1C2 (stereo unspecified)	Mtb FBA inh 35 | Mtb FBA inh conf 59 | GDH-TPI counter-2 57
CC(C)COC(=O)N1CCCCC1c1cc(C(=O)NCc2ccc(F)cc2)no1 (stereo unspecified)	none (no result: UGM FP inh, RecA intein inh, Rv3671c protease)
Cc1c(Br)c(=O)oc2cc(OCC(=O)N3C[C@H]4C[C@@H](C3)c3cccc(=O)n3C4)ccc12	Mtb FBA inh 40 (no result: RecA intein inh) | Mtb FBA inh conf 54 | GDH-TPI counter-2 65
CCS/C(N)=N/N=C/c1cc(C)ccc1O	none
O=C(O)COc1ccc(-c2nc(-c3ccccc3)c(-c3ccccc3)[nH]2)cc1	Mtb FBA inh 98 | Mtb FBA inh conf 86 | GDH-TPI counter-2 73
CCCn1nc2cc(C(=O)NCCc3ccc(C)cc3)ccc2c1OCC	Mtb FBA inh 55 | Mtb FBA inh conf 64 | GDH-TPI counter-2 67
COCc1nnc(NC(=O)CCSc2ccccc2)s1	none (no result: RecA intein inh)
COc1ccc(-c2c(NC(=O)c3ccco3)oc3c(C)cccc3c2=O)cc1	Mtb FBA inh 52.7 | Mtb FBA inh conf inactive | GDH-TPI counter-2 inactive
CCOc1cc(S(=O)(=O)NC2CC2)c(OCC)cc1-n1cnnn1	Mtb FBA inh 33.5 | Mtb FBA inh conf 183.9 | GDH-TPI counter-2 158.7
CCCC[C@@H]1CNCCN1CCCc1cc(OC)c(OC)c(OC)c1	none
C[C@H]1CN([C@@H](C)CO)C(=O)CCCn2nncc2CO[C@H]1CN(C)S(=O)(=O)c1ccccc1F	none (no result: UGM FP inh, RecA intein inh, Rv3671c protease)
Cc1c(C)c2c(OCC(=O)NCc3cccnc3)cc3c(c2oc1=O)CCC(C)(C)O3	Mtb FBA inh 56.6 | Mtb FBA inh conf 69.0 | GDH-TPI counter-2 52.3
O=C1NC(Cc2ccc(O)cc2)c2nc3ccccc3c(=O)n2-c2ncccc21 (stereo unspecified)	none (no result: UGM FP inh, RecA intein inh, Rv3671c protease)
O=C(NCc1cccnc1)c1ccc(-c2cc3ccccc3oc2=O)cc1	Mtb FBA inh 53.6 | Mtb FBA inh conf inactive | GDH-TPI counter-2 inactive
COc1ccc(NC(=O)C(Sc2ccccc2)c2ccccc2)c(OC)c1 (stereo unspecified)	Mtb FBA inh 72 | Mtb FBA inh conf 45 | GDH-TPI counter-2 33
CCC(C)n1c(SC(C)C#N)nc2ccccc2c1=O (stereo unspecified)	none
CCOC(=O)N1CC=C2C(C#N)=C(N)C(C#N)(C#N)[C@H](c3cccs3)C2C1 (stereo partly specified)	none
O=C(OCC(=O)N1CCN(c2ccccc2)CC1)c1ccccc1NCCO	Mtb FBA inh 100 | Mtb FBA inh conf active | GDH-TPI counter-2 active
CCN(C(=O)Cn1c(=O)oc2ccccc21)c1ccc(C)c(C)c1	none
COc1ccc2c(C)c(CCC(=O)N3C[C@H]4C[C@@H](C3)c3cccc(=O)n3C4)c(=O)oc2c1	Mtb FBA inh 68 | Mtb FBA inh conf 118 | GDH-TPI counter-2 128
CC(=O)c1ccc(NC(=S)Nc2cccc3ccccc23)cc1	Mtb FBA inh 53 | Mtb FBA inh conf 76 | GDH-TPI counter-2 60
O=C(O)c1ccc2nc(-c3ccccc3)c(-c3ccccc3)nc2c1	Mtb FBA inh 29.6 | Mtb FBA inh conf 59.4 | GDH-TPI counter-2 34.2
C=C(Cl)COc1cc(C)cc2oc(=O)cc(CC)c12	Mtb FBA inh 32 | Mtb FBA inh conf 146 | GDH-TPI counter-2 118
CC(C)C1NCCc2c1sc1ccccc21 (stereo unspecified)	none
